Results from PubChem BioAssay AID1159580 (chemical genetic matrix, 2015).
Hit rate of the full screen: of about 5,500 compounds, about 2,000 (36%) were called active. About 18% were inconclusive and are not listed. No stated cut-off is given here; in the data, active means normalized growth mostly below about 0.91 (no sharp cut-off); inconclusive means no clear call, values can overlap the other calls; inactive means mostly above about 0.92. This is one part of the list.

Experiment: chemical genetic growth profiling, strain panel (AID 1159580);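 further: tested at 20 µM; growth read once vehicle control cultures reached saturation at 30 °C; 1 = growth at the plate median or of vehicle wells; lower values mean less growth of the strain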
Settings: S. cerevisiae deletion strains, growth OD
[1] = locus YDR150W, strain NUM1, active compounds read low
[2] = locus YHR030C, strain SLT2, active compounds read low
[3] = locus YNL153C, strain GIM3, active compounds read low
[4] = locus YNL322C, strain KRE1, active compounds read low
[5] = locus YPL241C, strain CIN2, active compounds read low

Measured: normalized growth

CC12CCC3C4CCC(=O)C=C4CCC3C1CCC2=O (stereo not given)
active: locus YLR039C, strain RIC1, active compounds read low 0.786 | locus YLR262C, strain YPT6, active compounds read low 0.737
inactive: locus YAL013W, strain DEP1, active compounds read low 1.01 | locus YBR229C, strain ROT2, active compounds read low 1.01 | locus YDL101C, strain DUN1, active compounds read low 1 | [1] 0.995 | locus YEL061C, strain CIN8, active compounds read low 1.01 | locus YGR078C, strain PAC10, active compounds read low 1.01 | locus YGR229C, strain SMI1, active compounds read low 1.01 | [2] 0.898 | locus YHR087W, strain rtc3, active compounds read low 1.03 | locus YJR043C, strain POL32, active compounds read low 1.02 | locus YJR075W, strain HOC1, active compounds read low 1.02 | locus YLR058C, strain SHM2 (second series), active compounds read low 1.01 | locus YLR085C, strain ARP6, active compounds read low 1.02 | locus YML094W, strain GIM5, active compounds read low 0.994 | locus YMR219W, strain ESC1, active compounds read low 1.01 | locus YMR263W, strain SAP30, active compounds read low 0.999 | locus YMR307W, strain GAS1, active compounds read low 0.989 | [3] 0.991 | locus YNL298W, strain CLA4 (second series), active compounds read low 1.01 | [4] 1.02 | locus YNR030W, strain Alg12, active compounds read low 0.998 | locus YOL006C, strain TOP1, active compounds read low 0.971 | locus YPL055C, strain LGE1, active compounds read low 1.02 | [5] 1.01 | locus YPR135W, strain CTF4, active compounds read low 0.897

C[C@]12CCC(=O)C=C1CC[C@@H]1[C@@H]2C(=O)C[C@@]2(C)[C@H]1CC[C@]2(O)C(=O)CO
inactive: locus YAL040C, strain CLN3, active compounds read low 0.957 | locus YCL061C, strain MRC1 (second series), active compounds read low 0.993 | [1] 1 | locus YDR363W, strain ESC2, active compounds read low 0.986 | locus YER002W, strain NOP16, active compounds read low 0.966 | locus YNL128W, strain TEP1, active compounds read low 0.978 | [3] 0.979 | locus YNL175C, strain NOP13, active compounds read low 0.982 | locus YNL197C, strain WHI3, active compounds read low 0.942 | locus YNL224C, strain SQS1, active compounds read low 0.983 | [4] 0.988 | locus YOR083W, strain WHI5 (second series), active compounds read low 0.94 | [5] 0.995

C#C[C@]1(OC(C)=O)CCC2C3CCC4=C/C(=N\O)CCC4C3CC[C@@]21CC (stereo not given in full)
inactive: locus YAL026C, strain drs2, active compounds read low 0.921 | locus YBR171W, strain sec66, active compounds read low 0.944 | locus YCL061C, strain MRC1, active compounds read low 0.94 | locus YCL069W, strain vba3, active compounds read low 0.984 | locus YDR001C, strain nth1, active compounds read low 0.998 | locus YDR334W, strain swr1, active compounds read low 1 | locus YEL037C, strain rad23, active compounds read low 0.993 | locus YEL061C, strain CIN8 (second series), active compounds read low 0.996 | locus YER111C, strain swi4, active compounds read low 1.01 | locus YGL227W, strain vid30, active compounds read low 0.97 | locus YJL092W, strain hpr5, active compounds read low 0.941 | locus YJL115W, strain asf1, active compounds read low 1.01 | locus YJL154C, strain vps35, active compounds read low 0.994 | locus YJR066W, strain TOR1, active compounds read low 0.863 | locus YKR026C, strain gcn3, active compounds read low 0.99 | locus YKR091W, strain srl3, active compounds read low 0.941 | locus YLR357W, strain rsc2, active compounds read low 0.937 | locus YLR384C, strain iki3, active compounds read low 1.01 | locus YMR129W, active compounds read low 0.986 | locus YNL183C, strain NPR1, active compounds read low 0.84 | locus YNL248C, strain rpa49, active compounds read low 0.996 | locus YNL322C, strain KRE1 (second series), active compounds read low 1.01 | locus YNR049C, strain mso1, active compounds read low 0.987 | locus YOR080W, strain dia2, active compounds read low 0.917
active: locus YAL021C, strain ccr4, active compounds read low 0.823 | locus YAL030W, strain snc1, active compounds read low 0.582 | locus YBL061C, strain skt5, active compounds read low 0.514 | locus YBR009C, strain hhf1, active compounds read low 0.403 | locus YBR023C, strain chs3, active compounds read low 0.612 | locus YBR231C, strain swc5, active compounds read low 0.333 | locus YBR279W, strain paf1, active compounds read low 0.879 | locus YCL011C, strain gbp2, active compounds read low 0.476 | locus YCL016C, strain dcc1, active compounds read low 0.77 | locus YCR088W, strain abp1, active compounds read low 0.898 | locus YDL005C, strain med2, active compounds read low 0.41 | locus YDL040C, strain nat1, active compounds read low 0.726 | locus YDR069C, strain doa4, active compounds read low 0.367 | locus YDR137W, strain rgp1, active compounds read low 0.242 | locus YDR159W, strain sac3, active compounds read low 0.267 | locus YDR195W, strain ref2 0.269 | locus YDR297W, strain sur2, active compounds read low 0.716 | locus YDR335W, strain msn5, active compounds read low 0.866 | locus YDR392W, strain spt3, active compounds read low 0.193 | locus YEL003W, strain gim4, active compounds read low 0.759 | locus YER015W, strain faa2, active compounds read low 0.918 | locus YER016W, strain bim1, active compounds read low 0.599 | locus YER155C, strain BEM2 (second series), active compounds read low 0.737 | locus YFR010W, strain ubp6, active compounds read low 0.761 | locus YGL167C, strain pmr1, active compounds read low 0.682 | locus YGL173C, strain kem1, active compounds read low 0.817 | locus YGL240W, strain doc1, active compounds read low 0.782 | locus YGL253W, strain hxk2, active compounds read low 0.71 | locus YHR013C, strain ard1, active compounds read low 0.315 | locus YHR027C, strain rpn1, active compounds read low 0.725 | [2] 0.671 | locus YHR079C, strain IRE1, active compounds read low 0.707 | locus YHR142W, strain chs7, active compounds read low 0.776 | locus YJL095W, strain BCK1 (second series), active compounds read low 0.503 | locus YJL095W, strain BCK1, active compounds read low 0.605 | locus YJL129C, strain trk1, active compounds read low 0.56 | locus YJL164C, strain tpk1, active compounds read low 0.469 | locus YJL166W, strain qcr8, active compounds read low 0.344 | locus YJL187C, strain SWE1, active compounds read low 0.582 | locus YKL160W, strain elf1, active compounds read low 0.495 | locus YLL001W, strain dnm1, active compounds read low 0.826 | locus YLL026W, active compounds read low 0.461 | locus YLL041C, strain sdh2, active compounds read low 0.775 | locus YLR027C, strain aat2, active compounds read low 0.513 | locus YLR113W, strain HOG1, active compounds read low 0.305 | locus YLR221C, strain rsa3, active compounds read low 0.638 | locus YLR258W, strain gsy2, active compounds read low 0.495 | locus YLR262C, strain YPT6 (second series), active compounds read low 0.18 | locus YLR320W, strain mms22, active compounds read low 0.558 | locus YLR342W, strain FKS1, active compounds read low 0.518 | locus YLR370C, strain arc18, active compounds read low 0.785 | locus YML120C, strain ndi1, active compounds read low 0.471 | locus YMR058W, strain fet3, active compounds read low 0.89 | locus YMR125W, strain sto1, active compounds read low 0.884 | locus YMR205C, strain PFK2, active compounds read low 0.358 | locus YMR231W, strain pep5, active compounds read low 0.45 | locus YNL071W, strain lat1, active compounds read low 0.476 | locus YNL209W, strain ssb2, active compounds read low 0.846 | locus YOR001W, strain rrp6, active compounds read low 0.767 | locus YOR070C, strain gyp1, active compounds read low 0.394 | locus YOR083W, strain WHI5, active compounds read low 0.619 | locus YOR106W, strain vam3, active compounds read low 0.281 | locus YOR231W, strain MKK1, active compounds read low 0.673 | locus YOR265W, strain rbl2, active compounds read low 0.668 | locus YOR270C, strain vph1, active compounds read low 0.512 | locus YOR290C, strain snf2, active compounds read low 0.563 | locus YPL051W, strain arl3, active compounds read low 0.456 | locus YPL078C, strain atp4, active compounds read low 0.835 | locus YPL106C, strain sse1, active compounds read low 0.824 | locus YPL240C, strain hsp82, active compounds read low 0.604 | locus YPL256C, strain CLN2, active compounds read low 0.752
